The source made the active and inactive calls.
Experiments:
[1] = system: XIP peptide (Xip251-270) binding; assay: small-molecule binders of XIP peptide, primary screen, biochemical, small-molecule microarray, fluorescence 635/667 nm, 0.1 µg/mL protein (AID 1182); settings: fluorescent protein binding, 635 nm, higher = more signal, called active from +8 up or from −8 down
[2] = system: XIP peptide (Xip251-270); assay: small-molecule binders of XIP peptide, primary screen, biochemical, small-molecule microarray, fluorescence 635/667 nm, 0.5 µg/mL protein (AID 1183); settings: small-molecule microarray binding, fluorescence 635 nm; higher = more signal
[3] = Plasmodium falciparum growth inhibition, primary screen, strain 3D7, DAPI fluorescence, 100 nL (AID 1184);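 note: parasites grown inside human red blood cells in medium with human serum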; settings: P. falciparum 3D7 growth, 3 d, higher = more signal
[4] = target: Homeobox protein Hox-A13 (Mus musculus) (UniProt Q62424); assay: inhibitors of HoxA13-DNA binding, primary screen, biochemical, fluorescence polarization, labeled oligonucleotide (AID 1185); settings: 15 min, higher = more signal, called active from +8 up or from −8 down
Chain of Homeobox protein Hox-A13 (Mus musculus) (Q62424 whole entry, looked up): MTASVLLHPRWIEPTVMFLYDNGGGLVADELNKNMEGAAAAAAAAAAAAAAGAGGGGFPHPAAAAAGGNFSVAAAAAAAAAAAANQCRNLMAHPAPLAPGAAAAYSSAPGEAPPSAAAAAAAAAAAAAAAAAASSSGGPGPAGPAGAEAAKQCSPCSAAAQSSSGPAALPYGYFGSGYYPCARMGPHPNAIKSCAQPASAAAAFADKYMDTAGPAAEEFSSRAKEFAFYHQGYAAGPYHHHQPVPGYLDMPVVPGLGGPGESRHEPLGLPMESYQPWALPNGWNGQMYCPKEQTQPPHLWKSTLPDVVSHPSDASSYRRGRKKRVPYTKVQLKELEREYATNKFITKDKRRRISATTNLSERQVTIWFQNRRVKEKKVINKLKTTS

Row | Compound | composite z-score [1] | composite z-score [2] | z-score [3] | z-score [4]
1 | CO[C@H]1COC(=O)[C@H](C)COC(=O)CC=C[C@@H](C)[C@H](OC)COC(=O)CC=C[C@@H]1C | 0.159 (inactive) | -0.0452 | 1.7 | 0.149 (inactive)
2 | CC(CCN1CCc2nc(-c3ccccc3)c(-c3ccccc3)cc2C1)=NO[C@@H](C)c1cn([C@H](CO)Cc2ccccc2)nn1 | -0.416 (inactive) | -0.346 | -0.17 | -4.81 (inactive)
3 | CCOC(=O)[C@H](Cc1ccccc1)NC(=O)CCC1CC(OC(=O)NCc2ccc3c(c2)OCO3)CC2(CCCC(COC(=O)NCC(c3ccccc3)c3ccccc3)O2)O1 (stereo partly drawn) | 0.48 (inactive) | 0.308 | -0.909 | -3.45 (inactive)
4 | CO[C@H]([C@@H](C)[C@H](OC)c1ccccc1)[C@H](C)[C@@H](OC)[C@H](C)C(C)=O | 0.111 (inactive) | -0.694 | 0.117 | -1.36 (inactive)
5 | CC(C)(C)N1C(=O)[C@H]2[C@H]3[C@H](O)[C@H](O)CC(=NO[C@@H]4O[C@H](CO)[C@@H](O)[C@H](O)[C@H]4O)[C@@H]3CC[C@H]2C1=O | 1.16 (inactive) | 0.26 | 2.01 | 0.0059 (inactive)
6 | COC(=O)CC=C[C@H](C)[C@H](CO)NS(=O)(=O)c1ccc(C)cc1 | -0.291 (inactive) | 0.507 | 0.225 | -1.56 (inactive)
7 | CC(C)CON=C1C[C@@H](O)[C@@H](O)[C@@H]2[C@@H]3C(=O)N([C@@H](C)c4ccccc4)C(=O)[C@@H]3CC[C@H]12 | -0.0093 (inactive) | 0.402 | 0.529 | 0.0364 (inactive)
